ROS inducer: cancer cell ROS induction | hit rate 2% among 46,000 | U2OS ROS induction, H2DCF-DA fluorescence | ROS induction (% of piperlongumine), % at 10 µM; in the data active = ROS induction above about 79%, passing the limit was not always enough; inconclusive = no clear call, values can overlap the other calls;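 note: 0% = DMSO vehicle median and 100% = reference compound median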
YB-1 expression: YB-1 expression inhibition; U2OS, qRT-PCR YB-1 vs CDIP delta delta Cp, 16 h; stronger effect = higher value; zero = DMSO, each unit about twofold; hit rate 0.37% among 30,000; delta delta Cp (YB-1 minus CDIP) (concentration not given with the values);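 active = delta delta Cp rounded down to an integer at or above 3, about 3 SD of DMSO wells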;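 note: higher means less YB-1 transcript or more CDIP transcript relative to DMSO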
Numbers without * were called inactive. The list is not random: actives were taken first. Their share in the collection is about 2.1%.

Screening Cc1cc(C(F)(F)F)c2c(n1)sc1c(=O)[nH]c(C)nc12 returned ROS inducer 95.3* and YB-1 expression -0.00623.
Screening C[C@@H]1CN([C@H](C)CO)C(=O)c2cccc(NS(=O)(=O)c3ccccc3)c2O[C@@H]1CN(C)Cc1ccc(Cl)c(Cl)c1 returned ROS inducer 26.6 and YB-1 expression 0.165.
`COc1ccc(CCNC(=O)Cc2c(SC)c3ccccc3n2Cc2ccccc2)cc1OC` gave ROS inducer 31.1.
C[C@@H]1CN([C@H](C)CO)C(=O)Cc2cc(NC(=O)Cc3cn(C)c4ccccc34)ccc2O[C@H]1CN(C)Cc1ccccc1 was read as ROS inducer 2.6 and YB-1 expression -0.342.
`CC1(C)Cc2c(ccc3ccccc23)C(=NCCC(=O)O)N1` gave ROS inducer -5.4.
CCN(CC)S(=O)(=O)c1ccccc1/C=N/O was read as ROS inducer -9.1.
`COc1ccc(-c2cc(=O)c3c(O)cc(O)cc3o2)cc1` gave ROS inducer 38.8 and YB-1 expression -0.102.
For C[C@H](CO)N1C[C@H](C)[C@@H](CN(C)Cc2ccc(Cl)c(Cl)c2)Oc2c(NC(=O)c3ccc(-c4nccs4)cc3)cccc2C1=O the results were ROS inducer 96.6* and YB-1 expression -0.496.
`C[C@H](CO)N1C[C@H](C)[C@H](CN(C)Cc2ccc(C(=O)Nc3ccccc3N)cc2)Oc2c(NC(=O)Nc3ccc(F)cc3)cccc2C1=O` gave ROS inducer 2.8 and YB-1 expression -0.0281.
O=C1Nc2ccccc2C1(O)C/C(=N/O)c1ccco1 (stereo not drawn) was read as ROS inducer -21.5.
For Cc1ccc(-n2nnc3c(SCC(=O)N4CCCC4)ncnc32)cc1 the results were ROS inducer 134.1*.
C/C(=C/CCC(CO)C1CCC2(C)C3CCC4C(C)(C)C(OC5OC(CO)C(O)C(O)C5O)CCC45CC35CCC12C)COC1OC(COC2OC(CO)C(O)C(O)C2O)C(O)C(O)C1O (stereo not drawn) was read as ROS inducer -7.0 and YB-1 expression 5.8*.
For CC1(C)Cc2c(sc3nc(CCCc4ccccc4)n(N)c(=O)c23)CO1 the results were ROS inducer 39.4.
For COCCOC(=O)N1C(=O)[C@@]2(c3cc(C#CC4(O)CCCCCC4)ccc31)[C@H](C(=O)NC[C@H](O)c1ccccc1)[C@H]1C(=O)O[C@H](c3ccccc3)[C@H](c3ccccc3)N1[C@@H]2c1ccccc1OCCO the results were ROS inducer 141.3* and YB-1 expression 0.172.
COc1ccc(C#Cc2ccc3c(c2)[C@]2(C(=O)N3)[C@H](c3ccccc3OCCO)N3[C@H](c4ccccc4)[C@H](c4ccccc4)OC(=O)[C@H]3[C@@H]2C(=O)N2CCc3cc(OC)c(OC)cc3C2)cc1 was read as ROS inducer 63.7 and YB-1 expression -0.178.
`CC1Sc2cc(S(=O)(=O)NCCc3ccccc3)ccc2NC1=O` (stereo not drawn) gave ROS inducer 18.8.
Screening C[C@H](CO)N1C[C@H](C)[C@H](CN(C)Cc2ccc(-c3ccccc3)cc2)Oc2ccc(NC(=O)Cc3cn(C)c4ccccc34)cc2CC1=O returned ROS inducer 1.8 and YB-1 expression -0.076.
COc1cc(O)c2c(=O)cc(-c3ccc(OC)c(-c4c(O)cc(O)c5c(=O)cc(-c6ccc(O)cc6)oc45)c3)oc2c1 was read as ROS inducer 179.3* and YB-1 expression -0.3.
Screening Cc1cccc2c1-c1sc(C(=O)NCCN(C)C3CCCCC3)cc1CO2 returned ROS inducer -12.0.
Cc1cc(-c2ccc(F)cc2)nc2cc(C(=O)Nc3ccccc3C(F)(F)F)nn12 was read as ROS inducer 17.8.
`COc1ccc(C(=O)Nc2ccc(-c3nc4cc(C)cc(C)c4o3)cc2)cc1OC` gave ROS inducer -0.2.
For COc1ccc(C2C(C(=O)O)c3ccccc3C(=O)N2Cc2ccc(Cl)cc2)cc1 (stereo not drawn) the results were ROS inducer -3.2 and YB-1 expression 0.257.
`C[C@@H]1CN([C@H](C)CO)C(=O)Cc2cc(NS(=O)(=O)c3ccccc3)ccc2O[C@H]1CN(C)Cc1ccc(C(F)(F)F)cc1` gave ROS inducer 216.7* and YB-1 expression -0.132.
Screening C[C@@H]1CN([C@H](C)CO)C(=O)Cc2cc(NC(=O)Cc3cn(C)c4ccccc34)ccc2O[C@@H]1CN(C)Cc1ccc(Oc2ccccc2)cc1 returned ROS inducer 130.6* and YB-1 expression 0.0387.
`COc1cc2c(cc1OC)CN(C(=O)[C@H]1[C@@H]3C(=O)O[C@@H](c4ccccc4)[C@@H](c4ccccc4)N3[C@@H](c3ccccc3OCCO)[C@]13C(=O)Nc1ccc(C#CC4=CCCCC4)cc13)CC2` gave ROS inducer 86.7* and YB-1 expression -0.259.
CC(C)(C)c1ccc(-c2nnc(-c3ccccc3NC(=O)/C=C\C(=O)O)o2)cc1 was read as ROS inducer 80.1*.
`C[C@H]1CN([C@@H](C)CO)C(=O)c2cccc(NC(=O)c3ccc(-c4nccs4)cc3)c2O[C@H]1CN(C)Cc1ccc(C(=O)Nc2ccccc2N)cc1` gave ROS inducer 28.2 and YB-1 expression -0.387.
For CN1C(=O)/C(=C/c2ccc(Cl)cc2)N(C)C1=S the results were ROS inducer 21.3.
Screening CC1CCCCN1CCCNC(=O)Cn1cccc1C(=O)c1ccccc1 (stereo not drawn) returned ROS inducer 8.3.
Screening C=CCNC(=O)[C@@H]1[C@H]2C(=O)O[C@H](c3ccccc3)[C@H](c3ccccc3)N2[C@H](c2ccccc2OCCO)[C@@]12C(=O)N(C(=O)OCCOC)c1ccc(C#CC3(O)CCCCCC3)cc12 returned ROS inducer 98.0* and YB-1 expression -0.126.
For O=C(c1cnn(-c2ccccc2)c1-n1cccc1)N1CCc2ccccc21 the results were ROS inducer 5.3.
C=CCNC(=O)[C@H]1[C@@H]2C(=O)O[C@@H](c3ccccc3)[C@@H](c3ccccc3)N2[C@@H](c2ccc(O)cc2)[C@]12C(=O)N(C(=O)OCCOC)c1ccc(C#CCC(C(=O)OC)C(=O)OC)cc12 was read as ROS inducer 58.7 and YB-1 expression -0.339.
Screening COc1cc2c(cc1OC)CN(C(=O)[C@H]1[C@@H]3C(=O)O[C@@H](c4ccccc4)[C@@H](c4ccccc4)N3[C@@H](c3ccc(OCCO)cc3)[C@]13C(=O)Nc1ccc(C#CC4=CCCCC4)cc13)CC2 returned ROS inducer 61.0 and YB-1 expression -0.498.
For Cc1ccc2nc3c(cc(C(N)=O)c(=N)n3Cc3cccnc3)c(=O)n2c1 the results were ROS inducer 25.6.
Screening O=C(NCCCc1nc2ccccc2n1CCCOc1ccccc1)c1ccco1 returned ROS inducer -1.3.
`COCCOC(=O)N1C(=O)[C@@]2(c3cc(C#CC4(O)CCCCCC4)ccc31)[C@H](C(N)=O)[C@H]1C(=O)O[C@H](c3ccccc3)[C@H](c3ccccc3)N1[C@@H]2c1ccccc1OCCO` gave ROS inducer 30.5 and YB-1 expression -0.233.
`COc1ccc(CN(C)C[C@@H]2Oc3ccc(NC(=O)CCN4CCOCC4)cc3CC(=O)N([C@H](C)CO)C[C@H]2C)cc1` gave ROS inducer 120.9* and YB-1 expression 0.2.
`Cc1ccc(S(=O)(=O)Nc2cccc3c2O[C@@H](CN(C)Cc2ccc(Oc4ccccc4)cc2)[C@H](C)CN([C@@H](C)CO)C3=O)cc1` gave ROS inducer 9.8 and YB-1 expression 0.0574.
For CC(NC(=O)CSc1nn(-c2ccccc2)c(=S)s1)c1ccccc1 (stereo not drawn) the results were ROS inducer 7.8.
`C[C@H](CO)N1C[C@H](C)[C@H](CN(C)Cc2ccc(-c3ccccc3)cc2)Oc2ccc(NS(=O)(=O)c3cccs3)cc2CC1=O` gave ROS inducer 78.4* and YB-1 expression 0.0129.
`O=C(Nc1ccc(S(=O)(=O)N2CCc3ccccc32)cc1)c1ccccc1` gave ROS inducer 17.7.
Screening COCCOC(=O)N1C(=O)[C@@]2(c3cc(C#CC4=CCCCC4)ccc31)[C@H](C(=O)NC[C@H](O)c1ccccc1)[C@H]1C(=O)O[C@H](c3ccccc3)[C@H](c3ccccc3)N1[C@@H]2c1ccccc1OCCO returned ROS inducer 65.4 and YB-1 expression -0.578.
`O=C(O)C1=C[C@@H](c2ccccc2)C[C@@H](OCc2ccc(CO)cc2)O1` gave ROS inducer -8.6 and YB-1 expression -0.228.
For O=C(O)CSc1c2c(nc3cc(C(=O)NCC4COc5ccccc5O4)ccc13)CCC2 (stereo not drawn) the results were ROS inducer -15.5.
Screening COc1ccc([C@H]2C=C(C(=O)NCc3ccccc3)O[C@@H](OCc3ccc(CO)cc3)C2)cc1 returned ROS inducer 7.0 and YB-1 expression 3.3*.
Screening C[C@H](CO)N1C[C@H](C)[C@@H](CN(C)Cc2ccc3c(c2)OCO3)Oc2c(NC(=O)CCCCCC(=O)Nc3ccccc3N)cccc2C1=O returned ROS inducer 38.7 and YB-1 expression 0.39.
For CCOC(=O)c1sc(-c2ccccc2)nc1OCc1c(Cl)cccc1Cl the results were ROS inducer 6.8.

High-throughput results as filed in PubChem.
